Data: PubChem BioAssay AID623911 (Vanderbilt High Throughput Screening Facility, 2012)
The campaign covered roughly 2,100 compounds. About 770 (37%) were called active. The list shows a part of the results. A number with no mark means an inactive call.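 Rule for the calls: active = by-eye trace score of 1 for enhancers or -1 for inhibitors, so actives lie on both sides (some results past the limit were not filed as active); inactive = score 0, or 3 fluorescent, or 4 baseline rise.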

Target: G protein-activated inward rectifier potassium channel 2 (Homo sapiens) + G protein-activated inward rectifier potassium channel 1 (Homo sapiens) (UniProt P48051+P48549)
Assay: GIRK1/2 thallium flux modulators, retest, confirmation, cell-based, HEK293 rmGlu8/hGIRK1/2, FluoZin-2 (AID 623911)
Conditions: HEK293 rmGlu8/hGIRK1/2, thallium flux FluoZin-2; actives lie on both sides; glutamate co-added at its EC20 level

Sequence of G protein-activated inward rectifier potassium channel 2 (Homo sapiens) + G protein-activated inward rectifier potassium channel 1 (Homo sapiens) (P48051 whole entry, looked up): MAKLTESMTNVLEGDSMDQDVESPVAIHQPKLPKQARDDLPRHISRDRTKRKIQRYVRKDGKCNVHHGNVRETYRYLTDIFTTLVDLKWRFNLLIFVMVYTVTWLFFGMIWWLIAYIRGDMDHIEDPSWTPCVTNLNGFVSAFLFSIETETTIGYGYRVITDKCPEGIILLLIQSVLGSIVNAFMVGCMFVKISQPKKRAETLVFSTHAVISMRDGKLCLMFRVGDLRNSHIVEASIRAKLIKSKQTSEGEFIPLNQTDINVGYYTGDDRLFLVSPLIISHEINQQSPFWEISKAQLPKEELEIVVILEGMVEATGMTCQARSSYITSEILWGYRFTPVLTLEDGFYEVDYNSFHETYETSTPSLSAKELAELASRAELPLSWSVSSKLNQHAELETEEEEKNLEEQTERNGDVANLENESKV
Sequence of G protein-activated inward rectifier potassium channel 2 (Homo sapiens) + G protein-activated inward rectifier potassium channel 1 (Homo sapiens) (P48549 whole entry, looked up): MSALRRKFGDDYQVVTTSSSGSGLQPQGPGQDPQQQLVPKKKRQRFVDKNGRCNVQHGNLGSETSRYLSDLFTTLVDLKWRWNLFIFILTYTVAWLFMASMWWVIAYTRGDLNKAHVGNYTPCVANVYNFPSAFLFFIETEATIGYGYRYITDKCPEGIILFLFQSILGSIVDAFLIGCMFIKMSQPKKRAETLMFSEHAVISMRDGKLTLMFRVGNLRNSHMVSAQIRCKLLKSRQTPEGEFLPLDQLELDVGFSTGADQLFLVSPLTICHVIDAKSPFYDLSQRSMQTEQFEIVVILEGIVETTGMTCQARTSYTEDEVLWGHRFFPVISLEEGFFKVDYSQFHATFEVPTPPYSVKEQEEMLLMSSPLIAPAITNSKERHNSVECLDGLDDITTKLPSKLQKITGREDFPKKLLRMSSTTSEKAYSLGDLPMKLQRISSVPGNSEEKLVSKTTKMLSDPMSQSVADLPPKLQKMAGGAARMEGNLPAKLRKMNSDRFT

SMILES	manual score
CCC(=O)Oc1ccc(C/C(=N\O)c2ccc(O)cc2O)o1	0
COc1cccc(N(CC(=O)Nc2cccc(C(C)=O)c2)S(C)(=O)=O)c1	0
CCn1c(SCC(N)=O)nc2sc3c(c2c1=O)CCCC3	1 (active)
CC1CC2=C(CC1/C=N/NC(N)=S)C(C)(C)CCC2 (stereo not drawn)	0
C/C(CC(=O)NC(C)C)=N\NC(=O)COc1cc(C)c(Br)cc1Br	1 (active)
O=C(NC(=S)Nc1ccccc1)c1csnn1	1 (active)
CC(C)n1c(=S)[nH]c2ccccc2c1=O	1 (active)
C(/C=C/C=C/Nc1ccccc1)=Nc1ccccc1	3
Cc1ccc(C)n1-c1ccc(C(=O)NN)cc1	0
CCC(C(=O)OCC(=O)Nc1ccc(Cl)c(S(=O)(=O)N(C)C)c1)c1ccccc1 (stereo not drawn)	1 (active)
Cn1c2ccccc2c2cc(C(=O)NNS(=O)(=O)c3ccc(F)cc3)sc21	0
COC(=O)C(NC(=O)COc1ccccc1)(Nc1nc2c(s1)CCCC2)C(F)(F)F (stereo not drawn)	-1 (active)
C=COCCNC(=O)Nc1ccc(Cl)c(Cl)c1	0.5
Cc1cc(NC(=O)c2c(F)cccc2Cl)n(-c2nc3ccccc3[nH]2)n1	0
O=C(Nc1ccc(CN2CCOCC2)cc1)c1cc2ccccn2n1	0
CCOC(=O)c1ccc(N2C(=O)C(O)=C(C(C)=O)C2c2ccccc2)cc1 (stereo not drawn)	0
O=C(Cc1ccccc1)Nc1nc(=O)c2ccccc2s1	0
O=[N+]([O-])c1ccc(/C=N/NC(=S)Nc2ccccc2F)o1	1 (active)
S=C(N/N=C/c1ccc(Cl)cc1)N1CCOCC1	1 (active)
COc1ccc2nc(N=Nc3ccc(O)c4ccccc34)sc2c1	0
Cc1ccc(S(=O)(=O)N2CCN(C)CC2)cc1-c1nnc2c3ccccc3c(C)nn12	0
Cc1cccc(N2C(=O)CS/C2=N\NC(=O)c2ccc(Cl)cc2)c1C	1 (active)
COc1ccc(N/C(C)=C2/C(=O)C(=O)N(CCO)C2c2ccc(Br)cc2)cc1 (stereo not drawn)	0
COc1cc(CNc2ccc(N3CCCC3)cc2)ccc1OCc1ccccc1	0
C=CCN1C(=O)/C(=C2/Sc3ccccc3N2C)SC1=Nc1c(C)n[nH]c1C	0
O=C(CN1CCN(Cc2ccccc2)CC1)Nc1cccc(C(F)(F)F)c1	0

SMILES	manual score
O=C(Nc1ccc2c(c1)OCCO2)NC12CC3CC(CC(C3)C1)C2	1 (active)
CSc1nc2ccccc2cc1/C=C(\C#N)c1cccc(C)c1	0
CCN1C(=O)/C(=C/c2ccc(C)s2)NC1=S	1 (active)
COc1cccc2c1OC[C@@H](CO)[C@H]2N(C)C(=O)Nc1ccccc1	0
CCCOc1cccc(-c2cc(-c3n[nH]c(=S)n3CC)c3ccccc3n2)c1	0
S=C(Nc1cccc(Cl)c1)Nc1cccc2cnccc12	1 (active)
CCOC(=O)CSc1cccc2cccnc12	0
O=C(N/N=C/c1ccccn1)c1ccc(Br)cc1	1 (active)
Cc1ccc(-c2nc3ccccc3o2)cc1NC(=S)NC(=O)c1cc2ccccc2o1	0
CCC1(c2ccc(Cl)cc2)NC(=S)N(c2ccccc2)N1 (stereo not drawn)	1 (active)
FC(F)(F)c1cnc(NNC(=S)Nc2ccccc2Cl)c(Cl)c1	1 (active)
COc1ccc(OC)c(C(=O)c2coc3ccc(O)c(CN4CCOCC4)c23)c1	-1 (active)
CC(C)(C)NC(=O)C(=O)NNC(=O)c1ccc(C(C)(C)C)cc1	1 (active)
COc1ccc(OCC(=O)NNC(=O)C(=O)Nc2ccc(C)cc2)cc1	1 (active)
Cc1cc(C)nc(N(C#N)Cc2ccc(Br)cc2)n1	-1 (active)
CCN(CC)CC(O)COc1ccccc1C(=O)CCc1ccccc1 (stereo not drawn)	-1 (active)
COC(=O)[C@H](Cc1ccccc1)NC(=O)NCCC1=CCCCC1	1 (active)
COc1cc(/C=C2/SC(=S)NC2=O)ccc1OS(=O)(=O)c1ccc(C)cc1	0
Cc1ccc(C)c(N2CCN(C(=O)CCCOc3cc(=O)n(C)c4ccccc34)CC2)c1	0
CCCCN(CCCC)S(=O)(=O)c1ccc(NC(=O)c2ccc([N+](=O)[O-])cc2Cl)cc1	0
Cc1ccc(N2C=Nc3ccc(C)c4nc(C)cc2c34)cc1	-1 (active)
COc1cccc(C(=O)NC(=S)N2CCN(c3ccc(C(F)(F)F)cc3[N+](=O)[O-])CC2)c1	0.5
O=C(NC(=S)Nc1ccccc1)c1cc(-c2ccccc2)nc2ccccc12	0
CCN(CC)c1ccc(NC(=O)c2nc3nc(C)cc(C(F)F)n3n2)cc1	0
COc1ccc(C)cc1S(=O)(=O)Nc1cccc(Cl)c1Cl	0
O=C(NC(=S)N1CCc2ccccc21)c1ccccc1	1 (active)

SMILES	manual score
CC/C(=N\NC(=S)Nc1cc(C)ccc1C)c1ccc(OC(F)F)cc1	0
O=C(Cn1nc(Cc2ccncc2)c2ccccc2c1=O)N1CCN(C(=O)c2ccco2)CC1	0
CC(c1ccco1)N(C(=O)c1ccccc1NS(=O)(=O)c1cc([N+](=O)[O-])ccc1Cl)c1ccccn1 (stereo not drawn)	0
CCOC(=O)c1c(NC(=S)NC)sc2c1CC(C)(C)SC2	1 (active)
C=CCNC(=S)NNC(=O)COc1ccc(Cl)cc1Cl	0
COC(=O)c1sccc1NC(=O)CSc1ccccc1NS(=O)(=O)c1ccccc1Cl	0
COCCn1c(=S)[nH]c2cc(C(=O)N3CCN(c4ccc(F)cc4)CC3)ccc2c1=O	0
CN(C)Cc1cc(C(C)(C)C)c(O)c(C(C)(C)C)c1	-1 (active)
CC(C)n1c(CCC(=O)O)ccc1-c1ccccc1	0
O=C(N/N=C/c1ccc(Sc2ccccn2)o1)c1cc2ccccc2cc1O	1 (active)
O=C(/C=C/c1cccs1)NC(=S)NNC(=O)Cc1cccs1	0
COc1cccc2sc(Nc3nc(-c4ccccn4)cs3)nc12	1 (active)
c1ccc2c(N3CCCCCC3)nc(-c3ccncc3)nc2c1	-1 (active)
N#Cc1nc(COc2ccccc2)oc1N1CCN(c2cccc(Cl)c2)CC1	0
CCc1ccc(CNCCNCC(C)O)cc1 (stereo not drawn)	1 (active)
O=C(c1cnn2c(C(F)(F)F)cc(-c3cccs3)nc12)N1CCN(Cc2ccccc2)CC1	-0.5
CCC(Sc1ccc2nnc(-c3ccc(F)cc3)n2n1)C(=O)OC (stereo not drawn)	0
O=C(NC(=S)N1CCCCC1)C12CC3CC(CC(C3)C1)C2	0.5
CCOC(=O)c1ccc(NC(=O)N2CCN(Cc3cccc(F)c3)CC2)cc1	-1 (active)
COc1ccc(NC(=O)COC(=O)CC23CC4CC(CC(C4)C2)C3)c([N+](=O)[O-])c1	0
COC(=O)C(C)Sc1nc2c(c(=O)n(C)c(=O)n2C)n1Cc1cccc(C)c1 (stereo not drawn)	0
Cc1cc2c(cc1C)NC(c1c(C)n(C)n(-c3ccccc3)c1=O)C1=C(CC(C)(C)CC1=O)N2 (stereo not drawn)	3
Cc1ccc(Nc2n[nH]c(C)c2[N+](=O)[O-])cc1C	-0.5
O=C(c1ccc(-c2ccccc2)cc1)N1CCN(c2ncccn2)CC1	0
COc1ccc(OC)c(Nc2cc(-c3ccccc3)nc(N)n2)c1	-0.5
CC(C)(C)S(=O)(=O)c1ccc(S(=O)(=O)C(C)(C)C)s1	0

SMILES	manual score
Cc1cc(C=C2C(=O)c3ccccc3C2=O)c(C)n1-c1ccccc1	0.5
O=C(Nc1nc(-c2cc3ccccc3oc2=O)cs1)c1ccc(Br)o1	0
CCc1cc(-c2n[nH]c(=S)n2C(C)c2ccccc2)cs1 (stereo not drawn)	-0.5
NS(=O)(=O)c1ccc(S(=O)(=O)N2CCCC2)cc1	0
Nc1nc2n(n1)C(c1cccs1)CC(c1ccc(F)cc1)N2 (stereo not drawn)	0
C/C(=N\NC(=S)NCCc1ccccc1)c1cccs1	3
CCCCCCc1cc2cc(-c3nnc(-c4cc(OC)c(OC)c(OC)c4)o3)c(=O)oc2cc1O	3
O=C(C1CCCN1S(=O)(=O)c1cccc2cccnc12)N1CCn2c1nc1ccccc12 (stereo not drawn)	0
O=C(Nc1ccc(F)cc1)c1cccnc1N1CCOCC1	0
Cc1sc2c(c1C)CN(C1CC(C)(C)NC(C)(C)C1)CN2C(=O)c1ccco1	-1 (active)
O=c1[nH]c(CS(=O)(=O)c2ccccc2)nc2ccccc12	0
CCNC(=S)N/N=C1\C(=O)c2cccc3cccc1c23	1 (active)
O=C(Nc1nnc(-c2ccc(Cl)cc2)o1)c1ccccc1Br	1 (active)
CCOC(=O)c1ccc(NC(=O)Nc2ccc(OC)c(OC)c2)cc1	0.5
CCN(CC)c1ccc(/C=C2/C(=O)c3ccc(C(=O)O)cc3C2=O)cc1	3
CC1(C)NC(=O)NC2(C)NC(=O)NC(C)(C)C12 (stereo not drawn)	0
S=c1[nH]nc(-c2cc3ccccc3o2)n1Cc1ccccc1	0.5
CN(c1ccccc1)S(=O)(=O)c1ccc(NC(=S)NC(=O)c2ccccc2)cc1	0
CCOc1ccccc1Nc1nnc(Cc2ccccc2Cl)c(=O)[nH]1	1 (active)
Cc1ccccc1NC(=S)NC(=O)CCc1ccccc1	0
CC(=O)Nc1ccc(NC(=O)CSc2nccn2Cc2ccccc2)cc1	0
O=C(Nc1nc(=O)c2ccccc2s1)c1ccc(Cl)cc1	1 (active)
COc1cc(NC(=O)Cc2cccs2)cc(OC)c1	1 (active)
CCn1c(-c2ccc(-c3ccccc3)cc2)c[nH]c1=S	0
O=C(CSc1nnc(-c2c[nH]c3ccccc23)n1-c1ccc(F)cc1)NCc1ccco1	-0.5
